Here are results for eleven sequences from article PMC7862700, “An all-to-all approach to the identification of sequence-specific readers for epigenetic DNA modifications on cytosine”.

Experiment in all cases: DAPPL (digital affinity profiling via proximity ligation, sequencing); 10 mM Tris-HCl pH 7.5, 50 mM NaCl, 1 mM DTT, 4% glycerol, room temperature, 30 min; GST-TFs on glutathione beads, 16-mer random dsDNA library, 0.1% formaldehyde crosslink after washing; high values mean tight binding
Holding throughout (conditions): protein: recombinant; tags: N-terminal GST; dsDNA, one strand shown

The target in one experiment is T1, FLI1 (Homo sapiens, UniProt Q01543 1-452).
T1 sequence: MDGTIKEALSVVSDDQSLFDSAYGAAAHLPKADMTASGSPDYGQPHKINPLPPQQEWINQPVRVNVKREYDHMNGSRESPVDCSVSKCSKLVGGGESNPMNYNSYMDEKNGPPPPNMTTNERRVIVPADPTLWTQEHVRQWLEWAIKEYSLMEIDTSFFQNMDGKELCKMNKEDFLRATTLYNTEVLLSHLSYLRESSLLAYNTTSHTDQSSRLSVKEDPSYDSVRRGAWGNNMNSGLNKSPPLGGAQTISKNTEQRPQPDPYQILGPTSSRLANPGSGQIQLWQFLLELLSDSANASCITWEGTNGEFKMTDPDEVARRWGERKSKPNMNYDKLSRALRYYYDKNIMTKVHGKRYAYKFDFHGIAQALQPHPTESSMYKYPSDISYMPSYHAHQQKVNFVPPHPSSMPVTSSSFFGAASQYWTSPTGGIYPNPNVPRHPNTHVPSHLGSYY
The method, boiled down: (§1)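 Each value of binding signal is a hexamer's read frequency for a factor divided by the same hexamer's frequency in the tag-only sample. Barcoded, bead-captured GST fusions of human transcription factors made in yeast were pooled with that sample and incubated with 200 nmole of a random double-stranded 16-mer DNA library in Tris/NaCl/DTT/glycerol buffer at room temperature for 30 min. Washing, 0.1% formaldehyde crosslinking, proximity ligation, PCR and Illumina NextSeq500 sequencing followed.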

Another experiment deals with T2, ELK1 (Homo sapiens, UniProt P19419 1-428).
T2 sequence: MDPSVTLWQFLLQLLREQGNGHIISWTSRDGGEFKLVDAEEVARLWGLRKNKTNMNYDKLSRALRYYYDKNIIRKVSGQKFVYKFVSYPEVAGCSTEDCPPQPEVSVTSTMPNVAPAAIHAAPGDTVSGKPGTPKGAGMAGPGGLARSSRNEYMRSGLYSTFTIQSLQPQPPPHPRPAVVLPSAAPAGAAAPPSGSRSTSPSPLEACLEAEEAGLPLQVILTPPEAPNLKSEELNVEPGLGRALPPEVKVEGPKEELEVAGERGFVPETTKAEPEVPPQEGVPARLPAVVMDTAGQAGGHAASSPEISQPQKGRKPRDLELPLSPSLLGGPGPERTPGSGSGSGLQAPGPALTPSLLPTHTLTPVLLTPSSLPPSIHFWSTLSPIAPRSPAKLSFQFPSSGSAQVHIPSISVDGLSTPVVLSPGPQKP
In short, it runs like this:
as §1

Another experiment has as its target T3, GABPA (Homo sapiens, UniProt Q06546 1-454).
T3 sequence: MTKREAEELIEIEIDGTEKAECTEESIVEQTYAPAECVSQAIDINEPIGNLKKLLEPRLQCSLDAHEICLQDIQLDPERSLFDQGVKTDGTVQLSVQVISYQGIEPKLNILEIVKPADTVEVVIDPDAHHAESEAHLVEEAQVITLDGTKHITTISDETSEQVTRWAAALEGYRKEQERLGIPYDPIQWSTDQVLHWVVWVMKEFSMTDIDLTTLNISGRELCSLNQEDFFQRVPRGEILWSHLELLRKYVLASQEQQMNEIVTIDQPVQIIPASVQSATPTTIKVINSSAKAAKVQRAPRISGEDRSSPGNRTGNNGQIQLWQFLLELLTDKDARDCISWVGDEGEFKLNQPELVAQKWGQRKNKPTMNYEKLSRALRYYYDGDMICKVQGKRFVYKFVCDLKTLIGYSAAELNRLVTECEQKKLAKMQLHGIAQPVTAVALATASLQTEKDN
The method, boiled down: as §1

The next experiment has as its target T4, ERG (Homo sapiens, UniProt P11308 1-479).
T4 sequence: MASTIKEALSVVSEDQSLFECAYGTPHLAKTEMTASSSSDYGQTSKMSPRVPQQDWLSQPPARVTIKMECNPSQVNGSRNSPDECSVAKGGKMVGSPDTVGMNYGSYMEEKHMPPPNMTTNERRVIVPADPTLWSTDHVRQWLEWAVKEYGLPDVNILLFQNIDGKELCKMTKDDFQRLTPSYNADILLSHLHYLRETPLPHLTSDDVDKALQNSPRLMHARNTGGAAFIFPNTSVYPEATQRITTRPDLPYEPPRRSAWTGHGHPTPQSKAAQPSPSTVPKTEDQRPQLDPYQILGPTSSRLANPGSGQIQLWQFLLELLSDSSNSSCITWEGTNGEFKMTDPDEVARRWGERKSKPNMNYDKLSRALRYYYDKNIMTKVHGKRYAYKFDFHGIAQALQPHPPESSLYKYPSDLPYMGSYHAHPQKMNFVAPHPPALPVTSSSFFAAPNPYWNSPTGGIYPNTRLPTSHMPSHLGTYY
The method, boiled down: as §1

The next experiment addresses ELF1 (Homo sapiens, UniProt P32519 1-619). In short, it runs like this:
as §1

The target in a further experiment is SPI1 (Homo sapiens, UniProt P17947 1-270). In short, it runs like this: as §1
For the next experiment, the target named is SPIB (Homo sapiens, UniProt Q01892 1-262). The method, boiled down:
as §1

The next experiment addresses T5, ELK3 (Homo sapiens, UniProt P41970 1-407).
T5 sequence: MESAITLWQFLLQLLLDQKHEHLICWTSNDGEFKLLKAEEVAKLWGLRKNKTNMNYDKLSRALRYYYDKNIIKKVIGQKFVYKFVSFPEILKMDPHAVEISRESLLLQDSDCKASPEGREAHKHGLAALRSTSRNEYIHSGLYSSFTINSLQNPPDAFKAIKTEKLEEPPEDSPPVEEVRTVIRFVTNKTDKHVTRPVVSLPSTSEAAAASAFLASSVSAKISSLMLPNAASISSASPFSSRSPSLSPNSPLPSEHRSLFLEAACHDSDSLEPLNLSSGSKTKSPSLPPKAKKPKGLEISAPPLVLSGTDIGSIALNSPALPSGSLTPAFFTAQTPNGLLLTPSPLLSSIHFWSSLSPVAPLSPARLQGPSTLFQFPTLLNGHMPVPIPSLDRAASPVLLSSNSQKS
The method, boiled down: as §1

The target of another experiment is T6, EHF (Homo sapiens, UniProt Q9NZC4 1-300).
T6 sequence: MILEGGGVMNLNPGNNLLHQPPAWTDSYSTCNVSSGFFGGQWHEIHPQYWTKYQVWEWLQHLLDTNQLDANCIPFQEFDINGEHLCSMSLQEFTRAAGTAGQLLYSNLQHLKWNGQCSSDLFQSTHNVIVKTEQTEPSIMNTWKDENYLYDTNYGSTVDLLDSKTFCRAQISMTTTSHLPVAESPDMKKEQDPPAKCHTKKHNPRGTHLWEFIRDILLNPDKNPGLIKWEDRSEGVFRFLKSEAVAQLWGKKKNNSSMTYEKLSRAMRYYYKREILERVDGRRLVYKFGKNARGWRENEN
In short, it runs like this:
as §1

ELF1, sequence (P32519 whole entry): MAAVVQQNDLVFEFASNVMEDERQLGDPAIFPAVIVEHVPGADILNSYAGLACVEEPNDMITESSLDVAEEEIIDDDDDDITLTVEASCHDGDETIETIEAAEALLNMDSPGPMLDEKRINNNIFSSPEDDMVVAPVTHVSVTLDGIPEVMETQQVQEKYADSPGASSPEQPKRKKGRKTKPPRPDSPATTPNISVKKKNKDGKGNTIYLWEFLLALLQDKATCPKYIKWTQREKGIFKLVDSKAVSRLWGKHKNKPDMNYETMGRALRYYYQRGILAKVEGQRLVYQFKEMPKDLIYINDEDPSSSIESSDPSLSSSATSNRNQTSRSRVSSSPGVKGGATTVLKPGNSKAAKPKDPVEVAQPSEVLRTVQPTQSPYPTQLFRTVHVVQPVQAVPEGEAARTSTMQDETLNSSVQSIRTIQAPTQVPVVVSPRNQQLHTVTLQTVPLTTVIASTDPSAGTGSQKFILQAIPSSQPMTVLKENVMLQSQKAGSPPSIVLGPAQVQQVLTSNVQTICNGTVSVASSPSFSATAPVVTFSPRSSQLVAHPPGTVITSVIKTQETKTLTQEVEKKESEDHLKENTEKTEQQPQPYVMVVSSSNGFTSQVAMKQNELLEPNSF
SPIB, sequence (Q01892 whole entry): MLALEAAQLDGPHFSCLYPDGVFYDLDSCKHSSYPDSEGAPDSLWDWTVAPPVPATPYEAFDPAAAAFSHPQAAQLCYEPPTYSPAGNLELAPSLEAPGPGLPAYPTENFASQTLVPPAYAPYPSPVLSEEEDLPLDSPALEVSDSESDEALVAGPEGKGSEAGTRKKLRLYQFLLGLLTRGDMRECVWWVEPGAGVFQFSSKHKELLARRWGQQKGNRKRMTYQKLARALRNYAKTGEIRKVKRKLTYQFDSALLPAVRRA

With GCCCAT, the binding signal in the experiment with FLI1 was 1.06 fold enrichment (6-mer frequency, TF over GST control); with ELK1 it was 1.05 fold enrichment (6-mer frequency, TF over GST control); in the experiment with GABPA, 1.17 fold enrichment (6-mer frequency, TF over GST control); in the experiment with ERG, 1.04 fold enrichment (6-mer frequency, TF over GST control); in the experiment with ELF1 it was 1.06 fold enrichment (6-mer frequency, TF over GST control); in the experiment with SPI1, 1.03 fold enrichment (6-mer frequency, TF over GST control). Moreover, the binding signal was 1.04 fold enrichment (6-mer frequency, TF over GST control) with SPIB and 1.04 fold enrichment (6-mer frequency, TF over GST control) in the experiment with ELK3.
In the case of CGATCA, the binding signal was 1.15 fold enrichment (6-mer frequency, TF over GST control) with FLI1; 1.13 fold enrichment (6-mer frequency, TF over GST control) with ELK1; 1.15 fold enrichment (6-mer frequency, TF over GST control) in the experiment with GABPA; 1.07 fold enrichment (6-mer frequency, TF over GST control) with ERG; 1.2 fold enrichment (6-mer frequency, TF over GST control) with ELF1; 1.02 fold enrichment (6-mer frequency, TF over GST control) with SPI1. The binding signal with SPIB was 1.06 fold enrichment (6-mer frequency, TF over GST control); with ELK3, 1.23 fold enrichment (6-mer frequency, TF over GST control).
Take AAAAGT: the binding signal is 1.02 fold enrichment (6-mer frequency, TF over GST control) with FLI1; 1.1 fold enrichment (6-mer frequency, TF over GST control) with ELK1; 1.08 fold enrichment (6-mer frequency, TF over GST control) with GABPA; 1.01 fold enrichment (6-mer frequency, TF over GST control) with ELF1; 1.1 fold enrichment (6-mer frequency, TF over GST control) in the experiment with EHF; 1.06 fold enrichment (6-mer frequency, TF over GST control) with SPI1. Moreover, the binding signal in the experiment with SPIB was 1.12 fold enrichment (6-mer frequency, TF over GST control); in the experiment with ELK3 it was 1.06 fold enrichment (6-mer frequency, TF over GST control).
In the case of GGCTTG, the binding signal was 1.12 fold enrichment (6-mer frequency, TF over GST control) with FLI1; 1.04 fold enrichment (6-mer frequency, TF over GST control) with ELK1; 1.04 fold enrichment (6-mer frequency, TF over GST control) in the experiment with GABPA; 1.09 fold enrichment (6-mer frequency, TF over GST control) in the experiment with ERG; 1.02 fold enrichment (6-mer frequency, TF over GST control) with SPI1; 1.06 fold enrichment (6-mer frequency, TF over GST control) in the experiment with SPIB.
With TGGTTA, the binding signal in the experiment with FLI1 was 1.17 fold enrichment (6-mer frequency, TF over GST control); with ELK1 it was 1.08 fold enrichment (6-mer frequency, TF over GST control); with GABPA, 1.09 fold enrichment (6-mer frequency, TF over GST control); with ERG, 1.13 fold enrichment (6-mer frequency, TF over GST control); with ELF1 it was 1.1 fold enrichment (6-mer frequency, TF over GST control); in the experiment with SPI1, 1.15 fold enrichment (6-mer frequency, TF over GST control). Moreover, the binding signal with SPIB is 1.12 fold enrichment (6-mer frequency, TF over GST control); with ELK3, 1.13 fold enrichment (6-mer frequency, TF over GST control).
On to AAAGCT, for which the binding signal is 1.06 fold enrichment (6-mer frequency, TF over GST control) with FLI1; 1.09 fold enrichment (6-mer frequency, TF over GST control) with ELK1; 1.08 fold enrichment (6-mer frequency, TF over GST control) with GABPA; 1.08 fold enrichment (6-mer frequency, TF over GST control) in the experiment with ERG; 1.09 fold enrichment (6-mer frequency, TF over GST control) with ELF1; 1.01 fold enrichment (6-mer frequency, TF over GST control) in the experiment with SPI1. Also, the binding signal with SPIB is 1.06 fold enrichment (6-mer frequency, TF over GST control); in the experiment with ELK3 it was 1.01 fold enrichment (6-mer frequency, TF over GST control).
For TCAGCA, the binding signal with FLI1 is 1.08 fold enrichment (6-mer frequency, TF over GST control); with ELK1, 1.02 fold enrichment (6-mer frequency, TF over GST control); in the experiment with GABPA it was 1.06 fold enrichment (6-mer frequency, TF over GST control); with ELF1, 1.04 fold enrichment (6-mer frequency, TF over GST control); with EHF, 1.09 fold enrichment (6-mer frequency, TF over GST control); in the experiment with SPI1, 1.02 fold enrichment (6-mer frequency, TF over GST control). In addition, the binding signal with SPIB is 1.01 fold enrichment (6-mer frequency, TF over GST control); with ELK3 it was 1.07 fold enrichment (6-mer frequency, TF over GST control).
With GCTTTT, the binding signal is 1.06 fold enrichment (6-mer frequency, TF over GST control) with FLI1; 1.05 fold enrichment (6-mer frequency, TF over GST control) in the experiment with ELK1; 1.16 fold enrichment (6-mer frequency, TF over GST control) with GABPA; 1 fold enrichment (6-mer frequency, TF over GST control) with ERG; 1.09 fold enrichment (6-mer frequency, TF over GST control) with ELF1; 1.33 fold enrichment (6-mer frequency, TF over GST control) with SPI1. Besides, the binding signal with SPIB was 1.16 fold enrichment (6-mer frequency, TF over GST control); with ELK3, 1.11 fold enrichment (6-mer frequency, TF over GST control).
CTGCAG: the binding signal in the experiment with FLI1 is 1.13 fold enrichment (6-mer frequency, TF over GST control); with ELK1 it was 1.1 fold enrichment (6-mer frequency, TF over GST control); with GABPA it was 1.16 fold enrichment (6-mer frequency, TF over GST control); in the experiment with ELF1, 1.08 fold enrichment (6-mer frequency, TF over GST control); in the experiment with EHF, 1.18 fold enrichment (6-mer frequency, TF over GST control); in the experiment with SPI1 it was 1.14 fold enrichment (6-mer frequency, TF over GST control). Besides, the binding signal with SPIB is 1.08 fold enrichment (6-mer frequency, TF over GST control); with ELK3 it was 1.05 fold enrichment (6-mer frequency, TF over GST control).
Take GCTGGC: the binding signal in the experiment with FLI1 is 1.01 fold enrichment (6-mer frequency, TF over GST control); with ELK1, 1.21 fold enrichment (6-mer frequency, TF over GST control); with GABPA, 1.02 fold enrichment (6-mer frequency, TF over GST control); with ERG, 1.01 fold enrichment (6-mer frequency, TF over GST control); with ELF1 it was 1.11 fold enrichment (6-mer frequency, TF over GST control); in the experiment with SPI1, 1 fold enrichment (6-mer frequency, TF over GST control). The binding signal with ELK3 is 1.03 fold enrichment (6-mer frequency, TF over GST control).
On to TGTGGA, for which the binding signal was 1.08 fold enrichment (6-mer frequency, TF over GST control) in the experiment with FLI1; 1.01 fold enrichment (6-mer frequency, TF over GST control) with ELK1; 1.06 fold enrichment (6-mer frequency, TF over GST control) with GABPA; 1.16 fold enrichment (6-mer frequency, TF over GST control) with ERG; 1.11 fold enrichment (6-mer frequency, TF over GST control) in the experiment with ELF1; 1.09 fold enrichment (6-mer frequency, TF over GST control) with SPI1. Moreover, the binding signal was 1.1 fold enrichment (6-mer frequency, TF over GST control) with SPIB and 1.04 fold enrichment (6-mer frequency, TF over GST control) with ELK3.
